# Assay results published in the supplement of paper PMC11417369.
# ± gives the standard deviation of the averaged measurements. In all, about 25,000 sequences were measured (“ln(normalized median fluorescence intensity)”: median about 7.9, highest 2% from about 11 on). The entries come from a sample that favours the highest values as a whole.
# Test system: PfAP2-I AP2 domain 3 (GST-tagged)
# Assay: gcPBM binding intensity (ln(normalized median fluorescence intensity)); higher = stronger DNA binding
# How it was run: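 The binding buffer was 1× PBS containing 1% milk, 0.2 mg/ml BSA, 0.5% salmon testes DNA and 0.03% Triton X-100. In it, GST-tagged P. falciparum DNA-binding domains expressed in E. coli were applied for 1 h to an Agilent 4 × 180k array of primer-extended double-stranded 36-bp intergenic genomic probes plus negative controls. Binding intensity, read with Alexa488 anti-GST antibody and a 488 nm scan, is the highest Masliner-normalised natural-log median intensity across replicate spots of either probe orientation.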
row,Sequence,gcPBM binding intensity (ln)
1,ATAAATCCATGGGTAGTGCGCATTTTTTTTTTTTTT [GTGCAC_site9732],9.09 ± 0.41
2,AAAACAAACAAAAAAAAAAAAAAAAATATCAATCTA [TGCATGCA_negctrl_site203],7.01 ± 0.52
3,TGTTAAAATTATTTGGTGCACTTGTTTTACCTTATT,10.8 ± 0.48
4,ATAAATTCATATATGAGTACTAAAAATATCTTTTTC [XGTACX_site5541],7.61 ± 0.45
5,AAAGTATATAGGATACGTACATACATAAATAAATAA [XGTACX_site8216],7.84 ± 0.73
6,AAATTATTATCGTTAATATGTATATATGTGCCAAGT [TGCATGCA_negctrl_site557],8.06 ± 0.44
7,AGTAATAGTTTGTGCACACTCAAGTATATCATAGAT [CACACA_site6082],11 ± 0.23
8,TGAACAGACAAATACACACACTCAAAAAAAAAAAAG [CACACA_site7287],7.68 ± 0.45
9,TATAAAAATGTGCACACACACACATATTTATATTTA [CACACA_site6826],9.365 ± 0.007
10,ACAATGAAATATTCATGTACATATAAATAATAGTGT [XGTACX_site3762],7.93 ± 0.42
11,ATTTATTAATCATATACACACATATATTTGTATTTA [CACACA_site1336],7.67 ± 0.49
12,TATATGTTTTATAGTACACACATAAATGGACATACT [CACACA_site2191],7.83 ± 0.33
13,AATATTTTATATGTAGTGCATTACTATAGGATTTAT [GTGCAC_site9424],11.4 ± 0.74
14,GCTTCTTAATATCATACACACATAGATATATTTATA [CACACA_site5676],8.11 ± 0.58
15,CACATTAATTTTTGGGTGCACTTGGGAAATTTTGGT,10.9 ± 0.51
16,ACATTGCACCCGTGCACACATAGAAAAATAATTCTT [CACACA_site409],11.1
17,ACCTTATTTAGTTATAGTACACAAAGTATTAAACAT [XGTACX_site8418],8.46 ± 0.46
18,ATAATAAAAAAAAATGCACACATATATATATATATA [CACACA_site8766],9.59 ± 0.47
19,TTTTTTTTTTTTTTGGTGCGTTTATATATAAATATA,10.4 ± 0.86
20,ATATATTTTAGGAGAGTGCATTTAATATTATTTAAT [GTGCAC_site9444],10.7 ± 0.62
21,AACATTTTAAATTATACACACATTTTGAATATATAT [CACACA_site3470],7.78 ± 0.53
22,GTTCCAGGCATTCGTGCGCACAAATAGAAACAATTA [GTGCAC_site9824],11.15 ± 0.035
23,AGATAAAATATATATGCACACACATATATATTTCAT [CACACA_site9183],9.255 ± 0.007

row,Sequence,gcPBM binding intensity (ln)
1,GTTGAAATAAAATTAGTGCATATATAAATATATATA,10.2 ± 0.17
2,ACATATATTTTTTTTTGTACATATAAATATATATAT [XGTACX_site6491],8.7 ± 0.39
3,ATATATATATATATATGTACATATTGTATTAATTAT [XGTACX_site1919],9.31 ± 0.11
4,CATATTGGTATGCTCATGCACTTTTATTTTGTTATT [GTGCAC_site9553],8.52 ± 0.53
5,TTTTTTTTTTTTTTTGCACACTTAAATTTGGTGGCT [CACACA_site5319],9.54 ± 0.16
6,GGTCTAACAACATGCGCACACACATGAATATTCATA [CACACA_site1539],8.81 ± 0.49
7,TGAAAAATATAAGGTTGTACTTACATCGGGAATAAT [XGTACX_site4701],8.05 ± 0.55
8,TATATAGATATGATAGTGCATTTTTAGAAAACATAA [GTGCAC_site9962],9.44 ± 0.14
9,ACATAAATATAAACGTGTACATATATAAATATATAT [XGTACX_site7293],8.06 ± 0.26
10,TTTATTTTCCAAAGGGTGCACATAGTTGAAACGATA,11.1 ± 0.44
11,GGTTAAAAAAAGCATACACACTATCCTCTTTGCTCT [CACACA_site7246],7.9 ± 0.65
12,TTTGAAATATTAAATGCATGTTAAAACATAAAAATG [TGCATGCA_site680],7.91 ± 0.73
13,TATATTTATTATAACACACACATATAAATATTATAG [CACACA_site6726],7.95 ± 0.48
14,TATATACCACATTGTTGTACGACACATTTACATTTT [XGTACX_site8370],8.21 ± 0.57
15,ATAGAACTATATTGCACACATAATATATATATATAT [CACACA_site3189],10.5 ± 0.52
16,AAGTGCATATTATTCACACATAATAATTGTATACCT [CACACA_site5965],10.3 ± 0.47
17,AAGAATTTTCGATTTGCACACATTTGTAAAATAAAA [CACACA_site2354],9.16
18,GAACAAAATTTTATATGTACATAATATTTATATATA [XGTACX_site3667],8 ± 0.2
19,TTTAATCATATGTTATATAATAAGCCCCCCCCCCAA [CACACA_negctrl_site486],11.1 ± 0.63
20,ATAAAAAGAAATCCAATACACACCTTCAAAATGGGT [CACACA_site1622],7.71 ± 0.72
21,AAGGAGAAATATTGCACACGTGCAAAATGGTATGAG [CACACA_site259],11.1 ± 0.35
22,AGTATACATTCATTTTGTACTCAATGATTTGATAAC [XGTACX_site6787],7.63 ± 0.42
23,AAAAAAAAAAAAAAAGTGCATATATAAATATTGTAT [GTGCAC_site9459],10.1 ± 0.18

row,Sequence,gcPBM binding intensity (ln)
1,TATTTTATAATAGGCACACATATAAAAATATATATA [CACACA_site4127],7.96 ± 0.52
2,TGAAATTTTATTAATGTGCACATATATTTATTGTTC,9.77 ± 0.26
3,CCATGATTATTAGATTGTACATAACATACAAATTGA [XGTACX_site314],7.68 ± 0.45
4,TACATTTCATTGTAATCATAAAAAATAAAGAAAAAA [XGTACX_negctrl_site542],7.58 ± 0.61
5,TCCTTTTTACTACTAGTGCATTATTTACAAGGTCCG [GTGCAC_site9441],11.4 ± 0.68
6,TATATATATATATATTGTACACATTGTGTTTAAATA [XGTACX_site5104],9.43 ± 0.44
7,CAAAAGGATATGCACACACACACACGGATATTTATA [CACACA_site7099],8.985 ± 0.064
8,TATATATATATATAAGTGCATATAAAAATCGTTCGT,10.3 ± 0.11
9,ATTTCCTTTTGTTTCAGTACATAATTTTTTTTTTTT [XGTACX_site4842],7.88 ± 0.62
10,TATTTCAAACTGTTCTCACACACGAAATTAGAAATG [CACACA_site611],7.57 ± 0.66
11,AAATATTCATAGTATACACACATTTATTTATAACCA [CACACA_site6502],7.88 ± 0.52
12,CATTTATATAAAAGAACACACATATAAAATATTATT [CACACA_site3601],7.66 ± 0.52
13,AAATTTATGTGTGCCTGTACATATCAAAGATTTAAG [XGTACX_site8547],7.93 ± 0.34
14,TATATATTCATGTGTACACACAAAAAAAAATAAAGT [CACACA_site2207],8.41 ± 0.65
15,TTTTATGCATGTGAAGTGCAAAATAAAAAATAAAAT [GTGCAC_site9612],10.8 ± 0.4
16,TTGTATTTCCTTAGGAGTACACATAAATAAGTAAAT [XGTACX_site6677],8.22 ± 0.092
17,TTATTTTTCTTTATTGGTACACACGAAAAAAAAATT [XGTACX_site6482],8.03 ± 0.3
18,TATATATGTATGTATGTACACACAAAAAATGGAATA [CACACA_site9235],8.05 ± 0.45
19,AATTATACGAAATAAAACTTAATAGACAAAAAATTA [CACACA_negctrl_site1384],7.54 ± 0.63
20,AAAAAAAAAAAAAAAGTGCACTGAAAATATATTGAA [GTGCAC_site9395],11 ± 0.2
21,ATTTAATTTTCATGATGTACTATAGTTTAATGCACA [XGTACX_site1624],11.6 ± 1.1
22,TTACTTAATAGACACACACACAAAAAAAAAAAAAAA [CACACA_site6572],8.12 ± 0.49
23,TCTCCACCTCTCTTGGTGCGTTATACCCTCGAGGCT,11.3 ± 0.54

row,Sequence,gcPBM binding intensity (ln)
1,TAATATAATATATGCACACAAATATGTATATATGTG [CACACA_site2134],8.895 ± 0.049
2,ATATTACACATATATGCACACATTGTAGTTATTTAT [CACACA_site8843],9.34 ± 0.26
3,TTTTTTTTCTTTTTTTGTACATAATAATATATAAAT [XGTACX_site6778],7.68 ± 0.35
4,TTATATATATATATATATATATATATATATATAAAT [GTGCAC_negctrl_site126],8.41 ± 0.23
5,TTTGCGTAGAAATGTGTGCACTGATATTTATAATAA [GTGCAC_site9526],10.6 ± 0.035
6,TTTTTAATATATTAGGTGCACAATAATACACTTTAT,11.51 ± 0.064
7,ATTATAAAAGAATTTTTTTTTATTTCATTAAAATAT [CACACA_negctrl_site1137],7.09 ± 0.47
8,TAATTAGATTATTTTTGTACATATTATTATAGGTTA [XGTACX_site2077],7.59 ± 0.26
9,TAAATTATAACGTGCACACATATTTAAAATGAAATG [CACACA_site2820],11.3 ± 0.23
10,ATTTATTTATTGGCACGTACAAATTTGTGTTTTCCA [XGTACX_site6978],8.54 ± 0.53
11,TGCAGTCTGGAGAAAAGTACATAGTATCTGGTAGCT [XGTACX_site2547],7.87 ± 0.66
12,AATATATTTATATAGTGTACATTTTTTATATATGTA [XGTACX_site8142],7.67 ± 0.18
13,ATTTTTATTCAGTTCACACACGCTTTAATATTATAT [CACACA_site3465],8.3 ± 0.58
14,AATAAATATAGGAATACACACAATATAAATGTATTG [CACACA_site3366],7.5 ± 0.62
15,TATTATATTGTTCATTTACACTTTCATTTTAAAAAA [CACACA_negctrl_site260],8.05 ± 0.54
16,ATTACCAACAGATCTTGTACATATTAAAGCATCTTA [XGTACX_site2361],7.84 ± 0.57
17,ATATTTTATTATATAGGTACACATAATTTCATGTAA [XGTACX_site415],7.83 ± 0.52
18,CCATTAAGACACATTGCACACGTGCACCCATAGAAA [CACACA_site4388],10.79 ± 0.021
19,CACGAACACAAACACAAACACACATCATATATATAT [CACACA_site1322],9.25 ± 0.16
20,AATAATTTTTTAAACACACACACATATATATATATA [CACACA_site95],9.32 ± 0.28
21,ACTATATATATAAGTGCATGTTCATTATACCTAAAG [TGCATGCA_site696],8.93 ± 0.57
22,ATGGTGCAACATTATGCACACCGTTAAATAACTAAT [CACACA_site9280],11.5 ± 0.7
